Data taken from publication PMC7862700, “An all-to-all approach to the identification of sequence-specific readers for epigenetic DNA modifications on cytosine”.

Columns and labels:
Experiment in all cases: DAPPL (digital affinity profiling via proximity ligation, sequencing); 10 mM Tris-HCl pH 7.5, 50 mM NaCl, 1 mM DTT, 4% glycerol, room temperature, 30 min; GST-TFs on glutathione beads, 16-mer random dsDNA library, 0.1% formaldehyde crosslink after washing; high values mean tight binding
FLI1 = target: T1, FLI1 (Homo sapiens, UniProt Q01543 1-452); conditions: protein: recombinant; tags: N-terminal GST; dsDNA, one strand shown
T1 sequence: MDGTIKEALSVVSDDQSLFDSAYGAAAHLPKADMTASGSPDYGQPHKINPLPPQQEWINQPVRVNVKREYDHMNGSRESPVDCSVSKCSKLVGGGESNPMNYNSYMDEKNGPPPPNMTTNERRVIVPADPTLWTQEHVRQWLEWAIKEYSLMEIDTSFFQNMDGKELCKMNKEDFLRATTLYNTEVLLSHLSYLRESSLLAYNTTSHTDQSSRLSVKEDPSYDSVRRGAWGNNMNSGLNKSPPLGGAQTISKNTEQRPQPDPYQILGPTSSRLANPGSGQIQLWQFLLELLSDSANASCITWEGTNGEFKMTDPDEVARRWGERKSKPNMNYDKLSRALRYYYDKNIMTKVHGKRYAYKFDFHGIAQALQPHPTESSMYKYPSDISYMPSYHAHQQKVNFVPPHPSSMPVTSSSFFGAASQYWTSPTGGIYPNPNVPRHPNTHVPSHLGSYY
In short: (§1)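 Binding signal is defined as a hexamer's read frequency for one factor over its frequency for the tag-only sample. To obtain reads, GST-fused human transcription factors were expressed in yeast, captured on glutathione beads, barcoded with DNA and pooled with that sample. Pools met 200 nmole of a 16-mer random double-stranded DNA library in Tris/NaCl/DTT/glycerol buffer for 30 min at room temperature before washing, 0.1% formaldehyde crosslinking, proximity ligation (BsaI/T4 ligase, 1 h, 37 °C), PCR and Illumina NextSeq500 sequencing.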

ELK1 = target: T2, ELK1 (Homo sapiens, UniProt P19419 1-428); conditions: protein: recombinant; tags: N-terminal GST; dsDNA, one strand shown
T2 sequence: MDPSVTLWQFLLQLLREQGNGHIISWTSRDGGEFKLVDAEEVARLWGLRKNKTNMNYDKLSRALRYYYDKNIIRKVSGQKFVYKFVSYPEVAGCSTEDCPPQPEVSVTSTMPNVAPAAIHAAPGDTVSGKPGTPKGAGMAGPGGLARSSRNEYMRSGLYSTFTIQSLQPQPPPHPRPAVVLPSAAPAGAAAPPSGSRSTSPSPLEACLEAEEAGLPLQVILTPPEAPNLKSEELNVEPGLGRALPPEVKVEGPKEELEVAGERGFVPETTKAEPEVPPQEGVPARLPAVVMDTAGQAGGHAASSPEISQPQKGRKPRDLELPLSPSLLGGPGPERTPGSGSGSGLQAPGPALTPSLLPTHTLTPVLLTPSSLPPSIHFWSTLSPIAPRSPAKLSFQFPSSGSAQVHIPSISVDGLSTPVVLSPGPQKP
In short: as §1

GABPA = target: T3, GABPA (Homo sapiens, UniProt Q06546 1-454); conditions: protein: recombinant; tags: N-terminal GST; dsDNA, one strand shown
T3 sequence: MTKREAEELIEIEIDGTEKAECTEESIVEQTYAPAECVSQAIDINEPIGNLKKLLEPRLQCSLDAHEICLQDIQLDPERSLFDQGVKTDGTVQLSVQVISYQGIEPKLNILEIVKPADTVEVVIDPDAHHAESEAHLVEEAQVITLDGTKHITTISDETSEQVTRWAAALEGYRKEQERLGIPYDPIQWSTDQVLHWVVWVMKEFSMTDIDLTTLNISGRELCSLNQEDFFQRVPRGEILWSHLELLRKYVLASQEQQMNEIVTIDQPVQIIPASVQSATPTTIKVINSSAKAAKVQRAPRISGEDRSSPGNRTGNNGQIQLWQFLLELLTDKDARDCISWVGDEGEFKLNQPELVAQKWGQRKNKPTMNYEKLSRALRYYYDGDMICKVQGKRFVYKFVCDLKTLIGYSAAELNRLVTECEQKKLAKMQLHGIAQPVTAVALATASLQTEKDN
In short: as §1

ERG = target: T4, ERG (Homo sapiens, UniProt P11308 1-479); conditions: protein: recombinant; tags: N-terminal GST; dsDNA, one strand shown
T4 sequence: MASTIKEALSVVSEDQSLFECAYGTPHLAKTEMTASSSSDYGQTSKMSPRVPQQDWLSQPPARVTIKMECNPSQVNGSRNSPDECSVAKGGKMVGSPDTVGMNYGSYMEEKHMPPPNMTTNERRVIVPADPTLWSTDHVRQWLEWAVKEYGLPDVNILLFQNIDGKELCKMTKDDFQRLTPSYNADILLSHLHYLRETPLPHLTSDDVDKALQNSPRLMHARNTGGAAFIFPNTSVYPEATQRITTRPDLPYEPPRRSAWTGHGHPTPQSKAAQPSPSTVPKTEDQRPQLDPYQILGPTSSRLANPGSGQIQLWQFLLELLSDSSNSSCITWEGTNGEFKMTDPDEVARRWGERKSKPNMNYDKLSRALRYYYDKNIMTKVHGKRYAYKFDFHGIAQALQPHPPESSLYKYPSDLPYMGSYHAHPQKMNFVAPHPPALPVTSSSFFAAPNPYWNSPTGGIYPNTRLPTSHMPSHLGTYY
In short: as §1

ELF1 = ELF1 (Homo sapiens, UniProt P32519 1-619); conditions: protein: recombinant; tags: N-terminal GST; dsDNA, one strand shown
In short: as §1

EHF = target: T5, EHF (Homo sapiens, UniProt Q9NZC4 1-300); conditions: protein: recombinant; tags: N-terminal GST; dsDNA, one strand shown
T5 sequence: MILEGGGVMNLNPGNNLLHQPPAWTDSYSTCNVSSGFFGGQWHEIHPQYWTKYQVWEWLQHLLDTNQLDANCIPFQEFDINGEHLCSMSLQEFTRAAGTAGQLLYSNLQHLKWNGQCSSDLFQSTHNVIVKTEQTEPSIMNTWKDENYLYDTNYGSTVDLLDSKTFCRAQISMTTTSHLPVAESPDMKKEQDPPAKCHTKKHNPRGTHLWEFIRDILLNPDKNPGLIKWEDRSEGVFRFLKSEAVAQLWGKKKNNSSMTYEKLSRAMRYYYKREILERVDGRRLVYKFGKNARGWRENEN
In short: as §1

SPI1 = SPI1 (Homo sapiens, UniProt P17947 1-270); conditions: protein: recombinant; tags: N-terminal GST; dsDNA, one strand shown
In short: as §1

SPIB = SPIB (Homo sapiens, UniProt Q01892 1-262); conditions: protein: recombinant; tags: N-terminal GST; dsDNA, one strand shown
In short: as §1

ELK3 = target: T6, ELK3 (Homo sapiens, UniProt P41970 1-407); conditions: protein: recombinant; tags: N-terminal GST; dsDNA, one strand shown
T6 sequence: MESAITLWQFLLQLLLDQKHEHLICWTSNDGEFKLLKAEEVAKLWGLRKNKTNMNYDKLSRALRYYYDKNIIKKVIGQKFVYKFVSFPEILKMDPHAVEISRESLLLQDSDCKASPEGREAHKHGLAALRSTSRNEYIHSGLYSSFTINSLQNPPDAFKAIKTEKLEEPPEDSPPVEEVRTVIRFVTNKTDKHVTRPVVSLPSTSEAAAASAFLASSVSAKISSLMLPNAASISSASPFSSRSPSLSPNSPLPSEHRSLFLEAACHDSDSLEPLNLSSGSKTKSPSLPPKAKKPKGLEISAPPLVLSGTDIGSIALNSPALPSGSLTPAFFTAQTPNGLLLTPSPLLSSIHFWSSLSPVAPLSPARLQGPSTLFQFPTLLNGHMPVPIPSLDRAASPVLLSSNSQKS
In short: as §1

FEV = target: T7, FEV (Homo sapiens, UniProt Q99581 1-238); conditions: protein: recombinant; tags: N-terminal GST; dsDNA, one strand shown
T7 sequence: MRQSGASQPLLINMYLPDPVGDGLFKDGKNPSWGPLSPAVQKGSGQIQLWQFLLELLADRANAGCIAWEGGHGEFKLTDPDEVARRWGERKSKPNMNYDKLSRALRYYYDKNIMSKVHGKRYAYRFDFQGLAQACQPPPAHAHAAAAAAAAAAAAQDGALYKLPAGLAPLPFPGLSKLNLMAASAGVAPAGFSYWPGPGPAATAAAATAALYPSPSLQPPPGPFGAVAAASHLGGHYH
In short: as §1

ETV5 = ETV5 (Homo sapiens, UniProt P41161 1-510); conditions: protein: recombinant; tags: N-terminal GST; dsDNA, one strand shown
In short: as §1

HSF1 = HSF1 (Homo sapiens, UniProt Q00613 1-529); conditions: protein: recombinant; tags: N-terminal GST; chain copies: 3; dsDNA, one strand shown
In short: as §1

SPIC = target: T8, SPIC (Homo sapiens, UniProt Q8N5J4 1-248); conditions: protein: recombinant; tags: N-terminal GST; dsDNA, one strand shown
T8 sequence: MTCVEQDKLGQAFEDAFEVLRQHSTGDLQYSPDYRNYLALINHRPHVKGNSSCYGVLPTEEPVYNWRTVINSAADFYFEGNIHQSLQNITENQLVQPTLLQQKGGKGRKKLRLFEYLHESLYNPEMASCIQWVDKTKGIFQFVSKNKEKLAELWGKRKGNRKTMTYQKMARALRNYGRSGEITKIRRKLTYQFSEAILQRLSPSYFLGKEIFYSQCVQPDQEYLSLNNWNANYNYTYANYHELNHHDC
In short: as §1

ELF4 = ELF4 (Homo sapiens, UniProt Q99607 1-663); conditions: protein: recombinant; tags: N-terminal GST; dsDNA, one strand shown
In short: as §1

ELK4 = target: T9, ELK4 (Homo sapiens, UniProt P28324-2 1-405); conditions: protein: recombinant; tags: N-terminal GST; dsDNA, one strand shown
T9 sequence: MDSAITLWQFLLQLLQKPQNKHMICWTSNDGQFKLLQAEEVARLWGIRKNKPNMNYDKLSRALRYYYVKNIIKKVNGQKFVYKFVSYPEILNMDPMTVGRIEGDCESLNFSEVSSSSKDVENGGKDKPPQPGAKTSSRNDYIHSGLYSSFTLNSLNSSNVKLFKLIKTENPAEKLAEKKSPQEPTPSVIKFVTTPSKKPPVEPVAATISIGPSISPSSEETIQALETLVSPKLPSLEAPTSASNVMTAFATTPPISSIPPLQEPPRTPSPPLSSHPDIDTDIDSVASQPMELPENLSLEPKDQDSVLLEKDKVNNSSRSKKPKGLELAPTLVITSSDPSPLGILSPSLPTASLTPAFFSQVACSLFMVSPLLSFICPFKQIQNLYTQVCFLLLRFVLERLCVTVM
In short: as §1

ETV2 = target: T10, ETV2 (Homo sapiens, UniProt O00321 1-342); conditions: protein: recombinant; tags: N-terminal GST; dsDNA, one strand shown
T10 sequence: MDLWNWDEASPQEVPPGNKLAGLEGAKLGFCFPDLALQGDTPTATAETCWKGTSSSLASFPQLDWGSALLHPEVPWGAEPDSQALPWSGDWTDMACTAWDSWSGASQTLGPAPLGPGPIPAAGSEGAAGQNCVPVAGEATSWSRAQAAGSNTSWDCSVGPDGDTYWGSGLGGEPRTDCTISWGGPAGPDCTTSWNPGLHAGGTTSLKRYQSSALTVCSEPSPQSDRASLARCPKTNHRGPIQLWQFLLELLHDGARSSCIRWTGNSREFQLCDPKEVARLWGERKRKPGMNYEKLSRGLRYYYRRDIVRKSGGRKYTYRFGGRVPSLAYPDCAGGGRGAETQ
In short: as §1

ELF3 = target: T11, ELF3 (Homo sapiens, UniProt P78545 1-371); conditions: protein: recombinant; tags: N-terminal GST; dsDNA, one strand shown
T11 sequence: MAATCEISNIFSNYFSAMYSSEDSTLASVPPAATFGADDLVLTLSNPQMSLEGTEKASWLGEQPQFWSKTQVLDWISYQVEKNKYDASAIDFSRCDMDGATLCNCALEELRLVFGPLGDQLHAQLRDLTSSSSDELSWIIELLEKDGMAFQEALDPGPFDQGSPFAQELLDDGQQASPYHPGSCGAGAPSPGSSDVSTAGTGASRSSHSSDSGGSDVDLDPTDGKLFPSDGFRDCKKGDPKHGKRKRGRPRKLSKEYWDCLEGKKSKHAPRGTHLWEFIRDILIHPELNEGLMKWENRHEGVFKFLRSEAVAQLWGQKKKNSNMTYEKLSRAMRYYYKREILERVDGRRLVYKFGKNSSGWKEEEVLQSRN
In short: as §1

CRX = CRX (Homo sapiens, UniProt O43186 1-299); conditions: protein: recombinant; tags: N-terminal GST; dsDNA, one strand shown
In short: as §1

ETV1 = ETV1 (Homo sapiens, UniProt P50549 1-477); conditions: protein: recombinant; tags: N-terminal GST; dsDNA, one strand shown
In short: as §1

CRX, sequence (O43186 whole entry): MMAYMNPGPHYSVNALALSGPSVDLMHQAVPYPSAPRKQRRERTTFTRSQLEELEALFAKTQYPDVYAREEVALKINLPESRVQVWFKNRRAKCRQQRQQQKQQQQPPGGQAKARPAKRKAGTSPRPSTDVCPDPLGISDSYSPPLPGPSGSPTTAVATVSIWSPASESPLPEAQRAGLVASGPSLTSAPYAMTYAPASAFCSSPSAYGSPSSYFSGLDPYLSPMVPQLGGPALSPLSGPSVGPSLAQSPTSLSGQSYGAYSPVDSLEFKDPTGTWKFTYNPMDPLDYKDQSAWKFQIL
ELF1, sequence (P32519 whole entry): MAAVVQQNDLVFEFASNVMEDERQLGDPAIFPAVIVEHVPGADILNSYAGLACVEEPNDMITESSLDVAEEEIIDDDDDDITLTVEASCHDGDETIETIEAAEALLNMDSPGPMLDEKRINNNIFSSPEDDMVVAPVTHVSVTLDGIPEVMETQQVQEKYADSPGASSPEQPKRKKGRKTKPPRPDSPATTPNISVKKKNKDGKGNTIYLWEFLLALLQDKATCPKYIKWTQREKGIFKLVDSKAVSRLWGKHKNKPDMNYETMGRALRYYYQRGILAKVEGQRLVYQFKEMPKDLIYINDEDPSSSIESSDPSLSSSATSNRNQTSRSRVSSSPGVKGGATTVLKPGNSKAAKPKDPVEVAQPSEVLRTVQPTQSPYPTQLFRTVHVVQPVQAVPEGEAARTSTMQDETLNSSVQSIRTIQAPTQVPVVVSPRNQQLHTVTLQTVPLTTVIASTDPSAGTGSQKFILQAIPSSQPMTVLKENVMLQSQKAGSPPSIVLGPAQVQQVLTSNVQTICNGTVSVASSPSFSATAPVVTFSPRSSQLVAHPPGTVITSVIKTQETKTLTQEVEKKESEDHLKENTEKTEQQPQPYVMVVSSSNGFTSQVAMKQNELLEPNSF
HSF1, sequence (Q00613 whole entry): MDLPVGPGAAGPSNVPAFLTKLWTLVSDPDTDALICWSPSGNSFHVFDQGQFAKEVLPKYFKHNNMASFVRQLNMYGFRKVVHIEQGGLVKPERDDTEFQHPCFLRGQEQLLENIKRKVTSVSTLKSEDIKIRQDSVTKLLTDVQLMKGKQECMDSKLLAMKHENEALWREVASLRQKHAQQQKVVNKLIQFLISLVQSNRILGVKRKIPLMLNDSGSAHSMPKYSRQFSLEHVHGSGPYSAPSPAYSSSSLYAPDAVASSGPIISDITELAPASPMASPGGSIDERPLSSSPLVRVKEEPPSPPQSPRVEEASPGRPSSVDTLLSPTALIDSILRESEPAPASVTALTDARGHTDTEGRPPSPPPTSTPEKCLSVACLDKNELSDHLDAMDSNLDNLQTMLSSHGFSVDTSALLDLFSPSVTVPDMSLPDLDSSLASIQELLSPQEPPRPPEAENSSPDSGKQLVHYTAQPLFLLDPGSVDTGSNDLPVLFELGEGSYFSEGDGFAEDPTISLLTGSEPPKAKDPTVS
SPIB, sequence (Q01892 whole entry): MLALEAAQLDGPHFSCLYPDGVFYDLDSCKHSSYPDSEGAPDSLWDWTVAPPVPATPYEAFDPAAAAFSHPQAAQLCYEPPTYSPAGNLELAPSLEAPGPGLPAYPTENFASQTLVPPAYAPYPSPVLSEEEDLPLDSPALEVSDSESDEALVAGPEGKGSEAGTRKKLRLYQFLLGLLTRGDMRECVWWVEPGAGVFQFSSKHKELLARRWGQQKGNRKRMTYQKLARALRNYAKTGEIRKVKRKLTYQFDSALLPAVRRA
ELF4, sequence (Q99607 whole entry): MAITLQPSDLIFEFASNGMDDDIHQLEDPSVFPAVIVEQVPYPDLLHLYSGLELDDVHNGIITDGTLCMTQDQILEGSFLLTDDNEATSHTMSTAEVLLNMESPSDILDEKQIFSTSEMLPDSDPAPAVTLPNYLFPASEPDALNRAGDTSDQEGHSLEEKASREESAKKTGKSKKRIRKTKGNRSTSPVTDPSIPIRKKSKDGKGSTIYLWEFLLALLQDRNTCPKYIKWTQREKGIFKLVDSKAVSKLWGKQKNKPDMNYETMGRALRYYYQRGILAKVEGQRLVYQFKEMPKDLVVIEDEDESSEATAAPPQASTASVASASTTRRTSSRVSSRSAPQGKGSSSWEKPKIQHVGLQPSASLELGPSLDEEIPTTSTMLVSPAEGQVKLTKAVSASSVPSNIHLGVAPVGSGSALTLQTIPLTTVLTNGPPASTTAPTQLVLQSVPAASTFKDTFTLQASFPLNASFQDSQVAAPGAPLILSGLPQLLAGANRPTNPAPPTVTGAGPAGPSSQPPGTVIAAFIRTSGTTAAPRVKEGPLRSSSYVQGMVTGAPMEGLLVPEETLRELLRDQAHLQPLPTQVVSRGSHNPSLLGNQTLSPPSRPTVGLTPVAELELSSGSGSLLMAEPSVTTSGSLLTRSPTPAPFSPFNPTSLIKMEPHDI
ETV5, sequence (P41161 whole entry): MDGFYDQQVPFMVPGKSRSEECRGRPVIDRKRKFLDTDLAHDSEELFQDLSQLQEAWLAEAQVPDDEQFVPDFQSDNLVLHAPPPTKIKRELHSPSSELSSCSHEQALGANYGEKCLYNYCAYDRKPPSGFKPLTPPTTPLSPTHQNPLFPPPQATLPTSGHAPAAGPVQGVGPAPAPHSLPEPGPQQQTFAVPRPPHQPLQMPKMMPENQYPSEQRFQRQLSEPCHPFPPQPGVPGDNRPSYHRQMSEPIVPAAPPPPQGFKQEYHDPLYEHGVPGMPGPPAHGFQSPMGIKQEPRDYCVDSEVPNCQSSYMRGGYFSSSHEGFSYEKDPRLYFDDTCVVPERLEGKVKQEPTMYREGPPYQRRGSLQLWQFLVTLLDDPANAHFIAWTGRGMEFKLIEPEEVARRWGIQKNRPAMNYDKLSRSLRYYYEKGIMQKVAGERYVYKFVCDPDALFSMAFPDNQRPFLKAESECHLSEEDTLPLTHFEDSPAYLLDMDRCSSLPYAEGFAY
ETV1, sequence (P50549 whole entry): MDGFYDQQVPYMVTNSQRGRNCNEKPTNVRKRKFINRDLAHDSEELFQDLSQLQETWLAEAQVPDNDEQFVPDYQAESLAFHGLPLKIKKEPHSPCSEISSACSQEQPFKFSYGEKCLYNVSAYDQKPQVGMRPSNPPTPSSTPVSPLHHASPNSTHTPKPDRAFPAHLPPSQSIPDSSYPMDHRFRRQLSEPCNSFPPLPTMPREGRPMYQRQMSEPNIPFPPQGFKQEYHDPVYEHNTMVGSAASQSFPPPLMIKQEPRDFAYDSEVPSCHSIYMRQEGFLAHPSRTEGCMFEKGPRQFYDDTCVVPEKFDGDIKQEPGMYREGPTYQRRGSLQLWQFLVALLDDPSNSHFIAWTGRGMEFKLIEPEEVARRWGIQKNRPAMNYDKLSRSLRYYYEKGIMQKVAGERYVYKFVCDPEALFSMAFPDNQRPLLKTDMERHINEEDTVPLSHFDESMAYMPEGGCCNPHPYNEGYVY

TTACAG
binding signal (FLI1): 1.19 fold enrichment (6-mer frequency, TF over GST control)
binding signal (ELK1): 1.18 fold enrichment (6-mer frequency, TF over GST control)
binding signal (GABPA): 1.15 fold enrichment (6-mer frequency, TF over GST control)
binding signal (ERG): 1.17 fold enrichment (6-mer frequency, TF over GST control)
binding signal (ELF1): 1.22 fold enrichment (6-mer frequency, TF over GST control)
binding signal (EHF): 1.13 fold enrichment (6-mer frequency, TF over GST control)
binding signal (SPI1): 1.11 fold enrichment (6-mer frequency, TF over GST control)
binding signal (SPIB): 1.29 fold enrichment (6-mer frequency, TF over GST control)
binding signal (ELK3): 1.17 fold enrichment (6-mer frequency, TF over GST control)
binding signal (FEV): 1.14 fold enrichment (6-mer frequency, TF over GST control)
binding signal (ETV5): 1.2 fold enrichment (6-mer frequency, TF over GST control)
binding signal (HSF1): 1.44 fold enrichment (6-mer frequency, TF over GST control)
binding signal (SPIC): 1.3 fold enrichment (6-mer frequency, TF over GST control)
binding signal (ELF4): 1.26 fold enrichment (6-mer frequency, TF over GST control)
binding signal (ELK4): 1.37 fold enrichment (6-mer frequency, TF over GST control)
binding signal (ETV2): 1.14 fold enrichment (6-mer frequency, TF over GST control)
binding signal (ELF3): 1.38 fold enrichment (6-mer frequency, TF over GST control)
binding signal (CRX): 1.85 fold enrichment (6-mer frequency, TF over GST control)
binding signal (ETV1): 1.2 fold enrichment (6-mer frequency, TF over GST control)
